40 compounds from PubChem BioAssay (NCI) can be followed below.

This is part of a sample that, as a whole, favours compounds with a hit. Of some 83,000 tested, about 20% had one in any assay.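 The endpoint reported here, percent growth, reads 100 for growth as untreated, 0 for no net growth and -100 for all cells dead.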 Active and inactive are the calls of the source.

The test system of this assay is OVCAR-4 ovarian. The experiment in a line: NCI-60 one-dose screen, 48 h (100 = growth as untreated, 0 = no growth, -100 = all killed). The settings on record: 10 µM unless noted. As to the method:
Growth inhibition of the OVCAR-4 human tumor cell line is measured as a screen for anti-cancer activity. Cells are grown in 96 well plates and exposed to the test compound for 48 hours. Compounds are tested at a single concentration, which is 10^-5 M for most compounds. The reported endpoint is percent growth (GI% or GIPRCNT), where numbers from 0 - 100% represent growth inhibition, and numbers from -100% - 0 represent cell death. For example, a value of 40 represents 60% growth inhibition. A value of 0 means no net growth occurred over the course of the experiment. A value of -40 indicates 40% of cells at the beginning of the experiment died by the end of the experiment. A value of -100 means all cells are dead at the end of the experiment.
NCI-60 Human Tumor Cell Lines Screen was performed using the standard one-dose NCI protocol, which is described in more detail at https://dtp.cancer.gov/discovery_development/nci-60/default.htm.
Compounds with GIPRCNT values below 10 were considered active. Activity score was based on GIPRCNT using the following formula: […]
Score is 0 for GIPRCNT values of 100 or above, 50 for GIPRCNT values of 0, and 100 for GIPRCNT values of -100.
On to `COc1cc(Cl)c(C)cc1NC(=O)c1cc2ccccc2cc1O`, for which the growth was 20.7% (inactive).
Then `CC1=CCC(OC(=O)C(C)(C)CC(O)(C(C)O)C(O)C2(C)C=CC(Cc3ccc(C(C)C)cc3)(C(C)C)CC2)(C(C)C)CC1` (stereo not given), with 102% (inactive).
For the compound `C/C(=N\O)c1ccc(NC(=O)CSc2nnc(-c3cc(-c4ccc(S(C)(=O)=O)cc4)nc4ccccc34)n2-c2ccccc2)cc1`, the growth was 98.7% (inactive).
For the compound `O=C1c2cccc3cccc(c23)C(=O)N1C/C=C/c1ccc2c3c(cccc13)C(=O)N(CCO)C2=O`, the growth was 40.1% (inactive).
Take `Oc1c(CN2CCCC2)cc(CSCc2ccccc2)c2cccnc12`: the growth was -2.42% (active).
The figure for `NC(=O)c1cnc(Nc2cccc(N)c2)nc1NCCCNC(=O)C1CCC1` is 88.5% (inactive); for `COc1ccc(/C=C/C(c2cc(OC)c(OC)c(OC)c2)n2cncn2)cc1` (stereo not given) it is 96.8% (inactive); for `COc1ccc(/C=C(/c2ccccc2)[N+](=O)[O-])c(OC)c1` it is 14.4% (inactive).
The figure for `NC(N)=NS(=O)(=O)c1ccc(NC2=C(I)C(=O)c3ncccc3C2=O)cc1` is 93% (inactive).
With `N#Cc1cccc(C2C3=C(COC3=O)N(CCO)c3cc4c(cc32)CCC4)c1` (stereo not given), the growth is 56.4% (inactive).
With `CCCCNC(=O)Oc1ccc(/C(=C(/C)Cc2ccc(OC)cc2)c2ccc(OCCN3CCCCCC3)cc2)cc1`, the growth was 84.4% (inactive).
Consider `Cc1ccc(CNc2c3ccccc3nc3ccccc23)cc1`, for which the growth was 24.5% (inactive).
Then `COc1ccc(NC(=O)Nc2ccc(OCCCCCC(=O)NO)cc2)cc1`, with 122% (inactive).
Consider `O=C(O)c1cn(C2CC2)c2cc(N3CCN(C(=O)Nc4nc(-c5ccc(Br)cc5)cs4)CC3)c(F)cc2c1=O`, for which the growth was 26.6% (inactive).
`COc1cc(-c2nc3sccn3c2-c2ccnc(NCCNS(=O)(=O)c3ccc(Cl)cc3)n2)ccc1F`: the growth is 21.3% (inactive).
Then `COC(=O)C(Cc1ccccc1)NC(=O)c1ccc(NC(=O)c2[nH]c(C)c(Cl)c2Cl)c(OC(C)C)c1` (stereo not given), with 39.7% (inactive); and `CCN1CCN(c2cc(C)nc(N(CCNc3ccnc4cc(Cl)ccc34)Cc3ccc4c(c3)OCO4)n2)CC1`, with 19.8% (inactive); and `CC1=C(C(=O)Nc2ccccc2)C(c2ccc3c(c2)OCO3)NC(=S)N1` (stereo not given), with 114% (inactive).
Turning to `CC1(C)CC(=O)c2c(nn(-c3ccc(Br)cc3)c2-c2cn(-c3ccccc3)nc2-c2cccnc2)C1`, the growth is 84.5% (inactive).
With `COc1ccc(C2=NN(C(C)=O)C(c3cn(-c4ccccc4)nc3-c3ccc(Cl)cc3)C2)cc1` (stereo not given), the growth is -23.5% (active).
As to `O=C(Nc1ccc(Cl)cc1)Oc1c(Cl)c(Cl)c(Cl)c(Cl)c1Cl`, the growth was 88.6% (inactive).
Regarding `CC1(C)NCCC[C@]2(C)[C@H]3CC[C@H]4[C@H]5[C@H](C(=O)/C=C/c6cccnc6)CCC[C@]5(CO)CC[C@@]4(C)[C@]3(C)CC[C@@H]12`, the growth is 75.3% (inactive).
As for `O=C1c2ccccc2C(=O)c2c1cc1c(c2[N+](=O)[O-])OCO1`, the growth is 19.2% (inactive).
Regarding `O=C1/C(=C/c2ccc(F)cc2)CN(C(=O)C(Cl)Cl)C/C1=C\c1ccc(F)cc1`, the growth was 12.7% (inactive).
Then `Cc1ccc(S(=O)(=O)Oc2ccc3sc4cccc(NCCN(C)C)c4c(=O)c3c2)cc1`, with -69.8% (active); and `CC1(C)[C@@H](O[C@@H]2OC[C@@H](O[C@@H]3O[C@H](CO)[C@@H](O)[C@H](O)[C@H]3O[C@@H]3OC[C@@H](O)[C@H](O)[C@H]3O)[C@H](O)[C@H]2O[C@@H]2O[C@H](CO)[C@@H](O)[C@H](O)[C@H]2O)CC[C@]2(C)[C@H]3CC[C@]45OC[C@@]6(CC[C@](C)(C=O)C[C@H]64)[C@H](O)C[C@@]5(C)[C@]3(C)CC[C@@H]12`, with -67.1% (active); and `Nc1[nH]c(=S)nc2oc(-c3ccccc3)c(-c3ccccc3)c12`, with 97.2% (inactive).
`COc1ccc2c(c1)CCc1[nH]nc(-c3cc(OC)c(OC)c(OC)c3)c1-2`: the growth was 45.3% (inactive).
`O=c1ccc(=O)n(-c2nc(-c3ccc([N+](=O)[O-])cc3)cs2)[nH]1`: the growth is 101% (inactive).
As to `O=C1/C(=C/c2ccccc2F)CN(C(=O)C(Cl)Cl)C/C1=C\c1ccccc1F`, the growth is 14.9% (inactive).
`O=C1c2ccccc2C(=O)C1c1ccc(Br)cc1`: the growth was 98.8% (inactive).
Consider `NNCCc1ccc(NC(=O)CCCc2ccc(C(=O)Nc3ccccc3N)cc2)cc1`, for which the growth is 70.1% (inactive).
As for `C=C1CC[C@@H]2C(C)(C)[C@@H](O)CC[C@@]2(C)[C@@H]1COc1ccc2ccc(=O)oc2c1`, the growth was 67.5% (inactive).
Take `CN(CCCNC(=O)CCOCCOCCOCCNC(=O)Cc1ccc2ccc3cccc4ccc1c2c34)CCCNc1cc(-c2ccc3ccccc3c2)nc2ccccc12`: the growth was -90.6% (active).
In the case of `O=C(CSc1nc(-c2ccccc2)cc(=O)[nH]1)Nc1nc(-c2ccccc2)cs1`, the growth was 96.1% (inactive).
On to `CCN(CC)CCN1C(=O)c2c(c(C)c3c(oc4ccc(OC)cc43)c2C)C1=O`, for which the growth is 103% (inactive).
Turning to `COc1ccc(-c2nc3c(N)c(CO)cnc3s2)cc1`, the growth was 101% (inactive).
As for `CCOC(=O)c1[nH]c2c(c1C)-c1[nH]c(=O)c(S(=O)(=O)c3ccccc3)cc1SC2`, the growth was 5.79% [100 µM] (active).
With `CS(=O)(=O)Nc1cc(-c2ccc3ncc(C#N)c(Nc4ccc(F)c(Cl)c4)c3c2)cnc1Cl`, the growth was -6.46% (active).
In the case of `CC/C=C\CCC/C=C1/C(=O)C=C[C@@H]1C/C=C\CCCC(=O)OC`, the growth was 76.6% (inactive).
